The target in test [1] is Androgen receptor (Homo sapiens) (UniProt P10275). The experiment in a line: qHTS assay for small molecule agonists of androgen receptor signaling (AID 588515; active = well fitted curve in the direction sought with a large enough effect in the signal ratio, with a control signal flat; the % refers to the signal ratio; also: % is scaled to controls: 0 for no effect and ±100 for the full control effect). The settings on record: AR-UAS-bla HEK293, beta-lactamase ratio, agonist 16 h; stronger effect = higher value. In short, it runs like this: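 Stimulation of an AR-responsive β-lactamase reporter in GripTite HEK293 cells was measured after 16 h compound exposure at 37 °C, via CCF4 fluorescence after 2 h RT. EC50 from Hill fits, normalized to R1881 at 30 nM.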
Sequence of Androgen receptor (Homo sapiens) (P10275 whole entry, looked up): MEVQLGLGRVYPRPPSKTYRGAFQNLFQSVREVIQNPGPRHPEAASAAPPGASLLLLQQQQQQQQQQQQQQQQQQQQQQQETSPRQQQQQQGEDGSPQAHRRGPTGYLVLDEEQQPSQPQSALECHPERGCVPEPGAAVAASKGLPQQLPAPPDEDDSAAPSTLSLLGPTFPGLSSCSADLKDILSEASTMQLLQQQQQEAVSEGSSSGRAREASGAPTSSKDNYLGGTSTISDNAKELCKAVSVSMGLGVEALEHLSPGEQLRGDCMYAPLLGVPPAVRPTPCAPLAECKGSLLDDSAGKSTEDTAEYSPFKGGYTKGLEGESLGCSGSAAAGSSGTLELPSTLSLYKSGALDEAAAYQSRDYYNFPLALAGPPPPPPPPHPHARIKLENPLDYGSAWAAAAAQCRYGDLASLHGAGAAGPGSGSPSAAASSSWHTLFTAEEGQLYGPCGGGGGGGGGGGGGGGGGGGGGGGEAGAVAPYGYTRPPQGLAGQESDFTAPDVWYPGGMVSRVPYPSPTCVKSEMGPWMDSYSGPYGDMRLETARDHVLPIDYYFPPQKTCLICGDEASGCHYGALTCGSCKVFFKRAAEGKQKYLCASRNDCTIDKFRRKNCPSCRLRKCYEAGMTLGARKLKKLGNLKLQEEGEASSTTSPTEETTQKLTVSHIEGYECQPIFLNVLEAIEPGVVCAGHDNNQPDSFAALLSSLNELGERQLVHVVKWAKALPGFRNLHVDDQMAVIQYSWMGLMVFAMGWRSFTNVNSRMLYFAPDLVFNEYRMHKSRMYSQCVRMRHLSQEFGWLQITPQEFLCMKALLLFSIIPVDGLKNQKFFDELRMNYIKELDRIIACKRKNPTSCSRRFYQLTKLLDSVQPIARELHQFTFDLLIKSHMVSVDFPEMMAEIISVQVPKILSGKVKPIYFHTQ

The target is the same in test [2]. Kind of test: qHTS assay for small molecule antagonists of androgen receptor signaling (AID 588516; active = well fitted curve in the direction sought with a large enough effect in the signal ratio, with a control signal flat, not every such curve was filed as active; the % refers to the signal ratio; also: % is scaled to controls: 0 for no effect and ±100 for the full control effect). The note with it: AR-UAS-bla HEK293, beta-lactamase ratio, antagonist mode, 16 h; series mostly up to 76.8 µM. In a few lines: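 HEK293 AR-UAS-bla cells, 10% dialyzed FBS medium; cpd titration + R1881 10 nM final, 16 h 37 C; CCF4 2 h RT; FRET ratio; IC50/efficacy via Hill fit.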

The target of test [3] is Glucocorticoid receptor (Homo sapiens) (UniProt P04150). The experiment in a line: qHTS assay for small molecule antagonists of glucocorticoid receptor signaling (AID 588533; active = well fitted inhibition curve with a large enough effect in the signal ratio, with a control signal flat, not every such curve was filed as active; the % refers to the signal ratio; also: potency is read from the fitted curve at half-maximal effect). The note with it: HeLa MMTV-bla, GRE beta-lactamase ratio, antagonist mode, 18 h; series mostly up to 76.8 µM. In short, it runs like this:
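Antagonist-mode qHTS: compound titrations added to GRE-bla HeLa cells, then dexamethasone 2 nM final; 18 h, 37 C. CCF4 FRET fluorescence normalized to dexamethasone and DMSO; IC50 from Hill fit.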

In test [4] the target is Peroxisome proliferator-activated receptor gamma (Homo sapiens) (UniProt P37231). Kind of test: qHTS assay for small molecule agonists of peroxisome proliferator-activated receptor gamma signaling (AID 588536; active = well fitted curve in the direction sought with a large enough effect in the signal ratio, with a control signal flat, not every such curve was filed as active; the % refers to the signal ratio;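 also: 0% = DMSO basal wells and 100% = rosiglitazone at 2 µM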). The settings on record: HEK293 PPARg-UAS-bla, beta-lactamase ratio, 16 h; series mostly up to 76.7 µM. In a few lines:
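Beta-lactamase reporter read-out: CCF4 fluorescence (ex 405, em 460/530 nm) after 2 h at RT. HEK293 GeneBLAzer cells were treated for 16 h at 37 C. Hill fits gave EC50 and efficacy versus 2 uM rosiglitazone (100%) and DMSO (0%).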

For test [5] the target is unchanged. Kind of test: qHTS assay for small molecule antagonists of peroxisome proliferator-activated receptor gamma signaling (AID 588537; active = well fitted inhibition curve with a large enough effect in the signal ratio, with a control signal flat, not every such curve was filed as active; the % refers to the signal ratio;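 also: reporter cells co-stimulated with 50 nM rosiglitazone agonist during compound treatment; % of control where 0% means no effect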). The note with it: HEK293 PPARg-UAS-bla, beta-lactamase ratio, antagonist mode; series mostly up to 76.8 µM. In short, it runs like this:
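Read-out: CCF4 fluorescence (ex 405, em 460/530 nm) after 2 h at RT. Cells were HEK293 carrying a UAS-bla reporter and treated 16 h at 37 C with compound plus rosiglitazone (50 nM final). Normalized to rosiglitazone and DMSO.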

In test [6] the target is Vitamin D3 receptor (Homo sapiens) (UniProt P11473). Kind of test: qHTS assay for small molecule antagonists of vitamin D receptor signaling (AID 588541).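 Also: receptor activated by calcitriol during compound treatment; % is scaled to controls: 0 for no effect and ±100 for the full control effect.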 The settings on record: HEK293T VDR-UAS-bla, beta-lactamase ratio, antagonist mode; series mostly up to 76.7 µM. In short, it runs like this: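 VDR-UAS-bla HEK293T cells in 2% charcoal-stripped FBS were stimulated with 1-alpha,25-dihydroxyvitamin D3 (3 nM final) plus compound for 16 h at 37 C. The beta-lactamase CCF4 readout was normalized to 50 nM agonist and DMSO, and Hill fits gave IC50.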
Sequence of Vitamin D3 receptor (Homo sapiens) (P11473 whole entry, looked up): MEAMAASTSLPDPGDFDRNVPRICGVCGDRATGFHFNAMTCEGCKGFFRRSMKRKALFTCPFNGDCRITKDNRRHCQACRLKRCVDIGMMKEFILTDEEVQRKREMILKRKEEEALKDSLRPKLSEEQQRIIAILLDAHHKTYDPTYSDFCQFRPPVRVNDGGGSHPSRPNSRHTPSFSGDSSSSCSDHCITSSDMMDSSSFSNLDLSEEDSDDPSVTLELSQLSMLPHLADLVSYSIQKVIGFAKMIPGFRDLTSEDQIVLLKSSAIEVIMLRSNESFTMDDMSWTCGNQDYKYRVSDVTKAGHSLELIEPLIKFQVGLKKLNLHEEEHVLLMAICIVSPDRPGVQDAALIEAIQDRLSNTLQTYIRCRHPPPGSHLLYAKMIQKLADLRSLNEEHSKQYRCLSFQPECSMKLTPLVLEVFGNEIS

The nature of test [7]: qHTS assay for small molecule agonists of retinoid X receptor alpha signaling (AID 588544). The note with it: HEK293T RXRa-UAS-bla, beta-lactamase reporter, 18 h; 530 nm emission.
Test [8] is described as follows: qHTS assay for small molecule activators of the nuclear factor-kappa B (NF-kB) signaling pathway (AID 651749; active = well fitted activation curve with a large enough effect in the signal ratio; the % refers to the signal ratio; also: % of control where 0% means no effect). The settings on record: NF-kB-bla ME-180 cells, beta-lactamase FRET ratio, 16 h; activation: stronger effect = higher value. In short, it runs like this:
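NF-kB-bla ME-180 cells, 2,000/well; 23 nL compound or DMSO pinned; 16 hr, 37C/5% CO2; beta-lactamase FRET read-out.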

The target in test [9] is Cytochrome P450 3A4 (Homo sapiens) (UniProt P08684). Kind of test: qHTS Assay for Inhibitors and Substrates of Cytochrome P450 3A4 (AID 884; active = well fitted curve in the direction sought with a large enough effect; an effect the other way counts as inactive or inconclusive; also: % is scaled to controls: 0 for no effect and ±100 for the full control effect; nearly all actives have a fitted effect of over 50% in size). The settings on record: recombinant CYP3A4, Luciferin-PPXE luminescence; series mostly up to 57.1 µM. In short, it runs like this: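 Luminescent readout of luciferin produced by CYP3A4 (20 nM) dealkylation of Luciferin-PPXE, 25 uM (its KM). NADPH-driven reaction ran 60 min at RT after 10 min compound preincubation; data scaled to 57 uM ketoconazole as 100% inhibition.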
Sequence of Cytochrome P450 3A4 (Homo sapiens) (P08684 whole entry, looked up): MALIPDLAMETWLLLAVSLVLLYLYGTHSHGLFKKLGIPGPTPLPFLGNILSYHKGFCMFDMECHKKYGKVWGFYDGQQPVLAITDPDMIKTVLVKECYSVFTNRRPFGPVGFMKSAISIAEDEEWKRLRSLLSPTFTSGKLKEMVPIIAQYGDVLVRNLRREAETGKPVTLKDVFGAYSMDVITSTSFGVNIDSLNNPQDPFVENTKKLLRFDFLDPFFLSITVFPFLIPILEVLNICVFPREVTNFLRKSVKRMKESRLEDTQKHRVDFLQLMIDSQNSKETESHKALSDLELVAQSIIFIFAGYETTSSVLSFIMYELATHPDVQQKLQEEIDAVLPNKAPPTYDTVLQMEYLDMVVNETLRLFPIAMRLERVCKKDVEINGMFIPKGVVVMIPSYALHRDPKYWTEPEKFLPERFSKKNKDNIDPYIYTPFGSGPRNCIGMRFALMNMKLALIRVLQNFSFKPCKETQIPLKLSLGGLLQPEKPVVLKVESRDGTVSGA

Test [10] in a line: Confirmation and Secondary Assay for Modulators of Hemoglobin Beta Chain Splicing at IVS2 654 locus (AID 910; active = well fitted curve in the direction sought with a large enough effect; an effect the other way counts as inactive or inconclusive;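 also: HeLa cells stably carrying EGFP split by mutant beta-globin IVS2-654 intron; % of control where 0% means no effect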). The note with it: HeLa EGFP-654 splicing reporter, GFP fluorescence, 48 h; series mostly up to 46.1 µM. In a few lines: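 HeLa cells stably expressing EGFP interrupted by β-globin IVS2-654 intron, seeded overnight in Opti-MEM/2% FCS, then treated 2 days at 37 °C. Restored splicing read as total peak GFP intensity per well by laser scanning cytometry (488 nm excitation, 500–520 nm emission); 500 nM antisense PNA as control.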

The nature of test [11]: Confirmation and Secondary Assay for Modulators of Hemoglobin Beta Chain Splicing at IVS2 705 locus (AID 930; active = well fitted curve in the direction sought with a large enough effect; an effect the other way counts as inactive or inconclusive;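 also: HeLa cells stably expressing the EGFP-705 splicing reporter; GFP fluorescence per well restored by corrected splicing of the IVS2-705 intron in EGFP; % of control where 0% means no effect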). The note with it: HeLa EGFP-705 splicing reporter, GFP fluorescence, 48 h; series mostly up to 46.1 µM. In a few lines:
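HeLa EGFP-705 reporter; 500 cells/well, o/n 37C 5% CO2; cpd 2 d; 488 ex/500-520 em laser scan; total peak GFP intensity/well. Ref: 500 nM […] antisense PNA.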

In test [12] the target is Estrogen receptor (Homo sapiens) (UniProt P03372). The experiment in a line: qHTS assay for small molecule agonists of estrogen receptor alpha signaling (AID 588514).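 Also: 0% = vehicle only and 100% = reference agonist; nearly all actives have a fitted effect of over 70% in size.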 The note with it: ER-alpha-UAS-bla HEK293, beta-lactamase ratio, 18 h; series mostly up to 76.8 µM. In short, it runs like this: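 Read-out: CCF4 fluorescence from a beta-lactamase reporter in ER-alpha-UAS-bla HEK 293 cells after 18 hrs of compound exposure at 37 C. Normalized to 20 nM 17-beta-estradiol (100%) and DMSO (0%).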
Sequence of Estrogen receptor (Homo sapiens) (P03372 whole entry, looked up): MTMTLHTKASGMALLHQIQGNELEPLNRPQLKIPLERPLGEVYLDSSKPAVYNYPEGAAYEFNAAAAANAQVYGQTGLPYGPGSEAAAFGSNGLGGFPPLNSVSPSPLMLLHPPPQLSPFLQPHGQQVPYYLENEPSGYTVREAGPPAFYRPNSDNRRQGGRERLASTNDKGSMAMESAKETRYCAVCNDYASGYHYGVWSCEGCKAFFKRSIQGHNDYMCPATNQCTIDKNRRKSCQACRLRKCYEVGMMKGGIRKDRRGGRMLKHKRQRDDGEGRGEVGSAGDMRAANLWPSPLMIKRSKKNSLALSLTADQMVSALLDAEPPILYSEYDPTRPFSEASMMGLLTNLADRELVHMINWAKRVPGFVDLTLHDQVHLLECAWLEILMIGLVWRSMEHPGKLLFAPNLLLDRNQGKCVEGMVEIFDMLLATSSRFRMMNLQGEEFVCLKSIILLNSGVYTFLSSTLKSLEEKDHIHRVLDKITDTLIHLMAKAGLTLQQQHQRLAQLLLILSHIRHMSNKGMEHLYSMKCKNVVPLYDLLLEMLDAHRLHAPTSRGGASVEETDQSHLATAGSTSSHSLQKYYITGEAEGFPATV

A short description of test [13]: qHTS assay for small molecule activators of the human pregnane X receptor (PXR) signaling pathway (AID 720659; call rule not given here; also: 0% is about no effect). The note with it: DPX-2 HepG2 CYP3A4-luciferase, 24 h; series mostly up to 92.3 µM.
For test [14], the target named is Glucocorticoid receptor (Homo sapiens) (UniProt P04150). Kind of test: qHTS assay for small molecule agonists of glucocorticoid receptor signaling (AID 588532; active = well fitted curve in the direction sought with a large enough effect in the signal ratio, with a control signal flat; the % refers to the signal ratio;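 also: 100% = dexamethasone at 0.1 µM and 0% = DMSO only wells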). The settings on record: HeLa MMTV-bla, beta-lactamase ratio, agonist, 18 h; activation: stronger effect = higher value, percent of dexamethasone control, DMSO zero. In short, it runs like this:
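HeLa GRE-bla reporter cells; 18 h compound exposure at 37 C; 2 h CCF4 loading at room temperature; fluorescence at 460 and 530 nm; EC50 by Hill equation.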

Inconclusive results are not listed. The source made the active and inactive calls. Unless noted, calls follow the shape of the full dose curve.

Sequence of Peroxisome proliferator-activated receptor gamma (Homo sapiens) (P37231 whole entry, looked up): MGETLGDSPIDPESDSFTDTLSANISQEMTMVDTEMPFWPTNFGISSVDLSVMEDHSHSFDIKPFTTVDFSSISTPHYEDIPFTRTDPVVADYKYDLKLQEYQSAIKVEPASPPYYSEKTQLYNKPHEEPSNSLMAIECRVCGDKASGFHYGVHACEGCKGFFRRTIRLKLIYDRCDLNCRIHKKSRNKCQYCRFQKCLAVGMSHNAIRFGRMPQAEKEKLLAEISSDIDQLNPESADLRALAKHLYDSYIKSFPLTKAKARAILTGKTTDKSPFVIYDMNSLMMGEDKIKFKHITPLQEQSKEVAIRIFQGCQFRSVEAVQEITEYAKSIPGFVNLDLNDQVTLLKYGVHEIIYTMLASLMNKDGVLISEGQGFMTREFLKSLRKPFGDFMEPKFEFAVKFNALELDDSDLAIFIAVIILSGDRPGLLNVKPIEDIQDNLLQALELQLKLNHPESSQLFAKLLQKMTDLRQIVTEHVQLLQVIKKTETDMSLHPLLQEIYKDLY
Sequence of Glucocorticoid receptor (Homo sapiens) (P04150 whole entry, looked up): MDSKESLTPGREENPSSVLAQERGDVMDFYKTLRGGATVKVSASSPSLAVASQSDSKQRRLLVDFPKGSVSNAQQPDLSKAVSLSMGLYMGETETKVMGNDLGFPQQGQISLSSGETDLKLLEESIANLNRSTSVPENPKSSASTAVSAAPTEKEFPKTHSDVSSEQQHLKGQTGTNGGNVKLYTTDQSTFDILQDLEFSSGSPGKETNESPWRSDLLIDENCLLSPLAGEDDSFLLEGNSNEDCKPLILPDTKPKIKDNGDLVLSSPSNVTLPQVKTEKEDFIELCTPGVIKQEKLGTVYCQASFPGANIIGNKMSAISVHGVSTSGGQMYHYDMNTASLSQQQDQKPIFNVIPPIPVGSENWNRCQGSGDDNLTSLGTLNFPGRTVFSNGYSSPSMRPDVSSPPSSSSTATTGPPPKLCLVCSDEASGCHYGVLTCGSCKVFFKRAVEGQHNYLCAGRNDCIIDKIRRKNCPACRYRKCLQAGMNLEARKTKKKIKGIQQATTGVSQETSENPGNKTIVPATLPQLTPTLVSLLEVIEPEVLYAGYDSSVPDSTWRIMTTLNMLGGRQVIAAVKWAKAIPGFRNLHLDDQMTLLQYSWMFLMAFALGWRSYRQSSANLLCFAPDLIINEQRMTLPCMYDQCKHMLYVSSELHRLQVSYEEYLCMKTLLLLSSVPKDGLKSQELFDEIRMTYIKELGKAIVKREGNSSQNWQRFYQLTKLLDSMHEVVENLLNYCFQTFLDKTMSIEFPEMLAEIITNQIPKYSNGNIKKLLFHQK

As to `COc1ccc(/C(=C/C(=O)N2CCOCC2)c2ccc(Cl)cc2)cc1OC`, the activation in test [1] was -2.83% (inactive); in test [8] it was -1.84% (inactive). The Potency result in [2], in test [3], in test [4], in test [5] and in test [6] was “inactive” in each case. In addition, the max response in test [7] came out at 28.2%.
Regarding `CCOc1cc(C(C)(C)C)ccc1C1COC(c2c(F)cccc2F)=N1` (centres undefined), the activation in [1] is -19.9% (inactive); in test [8] it was 3.07% (inactive).
As to `CSc1nc(NC(C)C)nc(NC(C)C)n1`, the Potency entry in test [9], in test [10], in [12], in test [4], in test [5] and in [6] was “inactive” throughout. Besides, the outcome in test [11] was inactive.
As for `Cc1ccccc1CO[C@@H]1C[C@@]2(C(C)C)CC[C@]1(C)O2`, the activation in test [1] is -0.477% (inactive); in test [8], -3.81% (inactive). For the same compound, the Potency entry in test [2], in test [4], in [5] and in test [6] was “inactive” throughout. Besides, the max response in test [7] stood at 4.66%.
Regarding `C[N+]1(C)CCCCC1`, the activation in test [1] is 4.04% (inactive); in test [8], 0.391% (inactive). Besides, the Potency entry in test [2], in test [4], in test [5] and in [6] was “inactive” throughout. Also, the max response in test [7] is -8.78%. Further, the compound was classed as inactive in test [13].
For `C=CC(=O)OCC(CC)(COC(=O)C=C)COC(=O)C=C`, the results for the activation in test [1], in test [14] and in [8] were -16.7% (inactive), -13.7% (inactive) and 0.162% (inactive), respectively. For the same compound, in test [3], the Potency was 44.7 µM (active).
As to `Brc1ccc(Br)cc1`, in [14], the activation is 1.41% (inactive). For the same compound, the Potency result in [3], in test [4], in [5] and in test [6] was “inactive” each time. The max response in [7] stood at 0.756%. In [13], the compound was called inactive.
Take `CCNS(=O)(=O)C(F)(F)C(F)(F)C(F)(F)C(F)(F)C(F)(F)C(F)(F)C(F)(F)C(F)(F)F`: the activation in test [1] was 7.01% (inactive). For the same compound, the Potency entry in [4], in test [5] and in test [6] was “inactive” throughout. Moreover, the max response in test [7] was -3.73%. Further, in test [13], the result was inactive.
`CCC[CH2][Sn](=[O])[CH2]CCC`: the activation in test [1] was 0.348% (inactive). Besides, the Potency entry in test [2], in test [3], in test [4], in [5] and in test [6] was “inactive” in each case. Also, in [7], the max response is -5.73%. In test [13], the compound was classed as inactive.
Regarding `CCCOc1nn(C(=O)NS(=O)(=O)c2ccccc2C(=O)OC)c(=O)n1C`, the activation was 9.43% (inactive) in test [1] and -2.67% (inactive) in [8]. Also, the Potency entry in test [2], in test [3], in test [4] and in test [5] was “inactive” each time. For the same compound, the compound was classed as inactive in test [13].
As for `CNC(=O)N(C)c1nc2ccccc2s1`, the activation is -11.3% (inactive) in [1] and 0.981% (inactive) in [8]. Also, the Potency result in test [3], in [4], in [5] and in [6] was “inactive” in each case. The max response in test [7] was -6.4%.
On to `C[C@H]1[C@H](c2ccc(Cl)cc2)SC(=O)N1C(=O)NC1CCCCC1`, for which the activation was -15.6% (inactive) in test [1] and -1.81% (inactive) in [14]. Besides, the Potency entry in test [3] and in test [6] was “inactive” each time.
In the case of `COP(=O)(OC)Oc1nc(Cl)c(Cl)cc1Cl`, the Potency entry in test [2], in test [3] and in [6] was “inactive” throughout. For the same compound, the max response in test [7] was 28.3%. The activation in [8] was 1.02% (inactive). Also, the compound was classed as inactive in test [13].
As to `CCNc1nc(NC(C)C)nc(SC)n1`, the activation is -1.4% (inactive) in [1] and -1.51% (inactive) in test [8]. Moreover, the Potency entry in [2], in test [4], in test [5] and in test [6] was “inactive” each time. For the same compound, the max response in test [7] is -4.47%.
Consider `CN/C(=N\[N+](=O)[O-])NCc1cnc(Cl)s1`, for which the Potency result in [12], in [4], in test [5] and in test [6] was “inactive” in each case. Besides, the max response in [7] is -16.2%. Further, the call in test [13] was inactive.
As for `CC(O)CN(CC(C)O)CC(C)O` (centres undefined), the activation in test [14] was 4.4% (inactive). Further, the Potency entry in [3] was “inactive”. The result in test [13] was inactive.
Consider `CCC[CH2][Sn]([CH2]CCC)([CH2]CCC)[CH2]CCC`, for which the activation was -2.61% (inactive) in [14] and 1.03% (inactive) in test [8]. In addition, the Potency result in test [3], in test [5] and in test [6] was “inactive” in each case. The compound was called inactive in [13].
In the case of `COC(=O)c1ccccc1S(=O)(=O)NC(=O)Nc1nc(C)nc(OC)n1`, the Potency result in [6] is “inactive”.

The values are drawn from PubChem BioAssay (NCATS).
